One test concerns SRMS. To be noted: concentration: 1 μM, replicates: in singlicate, n = 1.
In the next test the test system is SRPK1. As to conditions: concentration: 1 μM, replicates: in singlicate, n = 1.
The next test has as its system SRPK2. As to conditions: concentration: 1 μM, replicates: in singlicate, n = 1.
In the next test the test system is SRPK3. As to conditions: concentration: 1 μM, replicates: in singlicate, n = 1.
The next test deals with STK16. As to conditions: concentration: 1 μM, replicates: in singlicate, n = 1.
The test system of another test is STK33. As to conditions: concentration: 1 μM, replicates: in singlicate, n = 1.
In the next test the test system is STK35. As to conditions: concentration: 1 μM, replicates: in singlicate; n = 1.
A further test deals with STK36. To be noted: concentration: 1 μM, replicates: in singlicate, n = 1.
The next test has as its system STK39. As to conditions: concentration: 1 μM, replicates: in singlicate, n = 1.
Another test relates to SYK. As to conditions: concentration: 1 μM, replicates: in singlicate, n = 1.
Another test deals with SgK110. As to conditions: concentration: 1 μM, replicates: in singlicate; n = 1.
For the next test, the system named is T1, TAK1.
T1 construct: gene MAP3K7
As to conditions: concentration: 1 μM, replicates: in singlicate, n = 1.

The next test has as its system TAOK1. As to conditions: concentration: 1 μM, replicates: in singlicate; n = 1.
Another test relates to TAOK2. As to conditions: concentration: 1 μM, replicates: in singlicate, n = 1.
The test system of the next test is TAOK3. To be noted: concentration: 1 μM, replicates: in singlicate, n = 1.
A further test concerns TBK1. As to conditions: concentration: 1 μM, replicates: in singlicate, n = 1.
In another test the test system is TEC. To be noted: concentration: 1 μM, replicates: in singlicate; n = 1.
The test system of a further test is TESK1. As to conditions: concentration: 1 μM, replicates: in singlicate, n = 1.
Another test has as its system TGFBR1. As to conditions: n = 1.
A further test relates to TGFBR2. As to conditions: concentration: 1 μM, replicates: in singlicate; n = 1.
Setting [1] is: concentration: 1 μM, replicates: in singlicate.

Where “and” joins values, the source holds several entries; their conditions need not be identical. Identical values can stand only once. Like-named read-outs stand apart in the source and are kept apart here.
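Further: KINOMEscan kinase panel screen.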

Consider `Nc1nccc2scc(-c3ccc4c(c3)CCN4C(=O)Cc3cc(F)ccc3F)c12` [GSK2587663], for which the “%Inh” value amounted to 0% in the test on SRMS; 8% with SRPK1; 0% with SRPK2; 0% in the test on SRPK3; 11% in the test with STK16; 0% with STK33. The “%Inh” value in the test with STK35 amounted to 0%; in the test with STK36, 0%; with STK39, 6%; with SYK it was 22%; in the test with SgK110, 0%; with TAK1, 0%. Also, the “%Inh” value with TAOK1 worked out at 0%; with TAOK2 it was 0%; in the test with TAOK3, 0%; in the test with TBK1, 6%; in the test with TEC, 0%; in the test on TESK1, 18%. Moreover, the results for the “%Inh” value in the test with TGFBR1 (setting [1]) and in the test on TGFBR2 were 19% and 0%, respectively.
Turning to `O=C(c1ccc(-c2cc(-c3c[nH]nc3-c3ccccn3)ccn2)cc1)N1CCCC1` [GW792479], the “%Inh” value worked out at 0% with SRMS; 0% with SRPK1; 64% in the test on SRPK2; 26% with SRPK3; 16% in the test with STK16; 0% with STK33. The “%Inh” value in the test with STK35 was determined as 0%; with STK36, 0%; in the test on STK39 it was 0%; in the test on SYK, 20%; with SgK110, 6%; with TAK1, 0%. Besides, the “%Inh” value turned out to be 0% with TAOK1; 45% with TAOK2; 0% in the test with TAOK3; 59% in the test on TBK1; 8% in the test on TEC; 20% in the test with TESK1. Besides, the “%Inh” value is on record as 93.6% with TGFBR1 (1 µM) and 39% in the test on TGFBR2.
For the compound `FC(F)(F)c1ccc(-c2cc(-c3c[nH]nc3-c3ccccn3)ccn2)cc1` [GW599550], the “%Inh” value in the test with SRMS turned out to be 0%; in the test on SRPK1 it was 24%; in the test with SRPK2, 13%; with SRPK3, 2%; in the test with STK16, 10%; with STK33 it was 0%. Also, the “%Inh” value with STK35 turned out to be 0%; with STK36 it was 0%; in the test on STK39, 0%; in the test with SYK, 44%; with SgK110, 0%; in the test on TAK1, 28%. For the same compound, the “%Inh” value in the test with TAOK1 is reported as 0%; with TAOK2 it was 0%; in the test on TAOK3 it was 0%; in the test on TBK1, 18%; with TEC, 0%; in the test with TESK1, 17%. For the same compound, the “%Inh” value in the test with TGFBR1 (1 µM) is reported as 88%; with TGFBR2, 77%.
`CCn1c(-c2ccncc2)nc2cnccc21` [SB-735216]: the “%Inh” value in the test on SRMS stood at 16%; in the test on SRPK1, 0%; in the test with SRPK2, 24%; in the test on SRPK3, 50%; with STK16 it was 0%; in the test on STK33 it was 0%. Also, the “%Inh” value is recorded as 0% in the test with STK35; 19% in the test with STK36; 6% in the test with STK39; 15% in the test with SYK; 0% in the test on SgK110; 20% in the test on TAK1. In addition, the “%Inh” value with TAOK1 is recorded as 15%; in the test on TAOK2, 13%; in the test with TAOK3, 18%; with TBK1, 17%; with TEC, 7%; in the test with TESK1, 24%. The “%Inh” value in the test on TGFBR1 (setting [1]) and in the test on TGFBR2 was 0% throughout.
Take `Fc1ccc(-c2ncn(CCCNCc3ccccc3)c2-c2ccncc2)cc1`: the “%Inh” value in the test on SRMS turned out to be 0%; in the test with SRPK1, 31%; in the test on SRPK2, 4%; in the test on SRPK3 it was 23%; in the test on STK16 it was 0%; in the test with STK33 it was 0%. For the same compound, the “%Inh” value in the test with STK35 is listed as 0%; in the test with STK36, 20%; in the test on STK39, 0%; in the test with SYK it was 23%; with SgK110, 12%; in the test with TAK1, 29%. Besides, the “%Inh” value with TAOK1 is given as 5%; in the test with TAOK2, 0%; with TAOK3 it was 0%; in the test with TBK1, 25%; in the test with TEC it was 8%; with TESK1 it was 6%. For the same compound, the “%Inh” value with TGFBR1 (setting [1]) worked out at 0%; in the test with TGFBR2, 10%.
Turning to `CCCc1ccc(S(=O)(=O)NC2CCN(c3ccnc(Nc4ccc(OC)cc4)n3)C2)cc1` (stereo not shown) [GSK1379737], the “%Inh” value with SRMS was found to be 0%; in the test on SRPK1, 28%; with SRPK2, 28%; in the test with SRPK3, 0%; in the test with STK16, 1%; in the test on STK33 it was 0%. For the same compound, the “%Inh” value in the test on STK35 worked out at 0%; with STK36, 15%; in the test with STK39, 17%; in the test with SYK, 18%; in the test with SgK110 it was 0%; in the test on TAK1 it was 0%. For the same compound, the “%Inh” value came out at 0% in the test on TAOK1; 0% in the test on TAOK2; 0% with TAOK3; 0% in the test with TBK1; 0% in the test on TEC; 36% in the test with TESK1. Moreover, the entries for the “%Inh” value in the test on TGFBR1 (setting [1]) and in the test on TGFBR2 were 28% and 0%, respectively.
For the compound `Cc1cccc(-c2nc(Nc3ccc4[nH]nnc4c3)c3ccccc3n2)n1` [GW867587], the “%Inh” value was found to be 10% in the test with SRMS; 0% with SRPK1; 0% in the test on SRPK2; 7% in the test with SRPK3; 0% with STK16; 0% in the test with STK33. For the same compound, the “%Inh” value with STK35 was 0%; in the test with STK36, 0%; in the test on STK39 it was 0%; in the test with SYK it was 0%; in the test with SgK110, 19%; in the test with TAK1, 0%. Moreover, the “%Inh” value is given as 0% in the test on TAOK1; 0% with TAOK2; 0% with TAOK3; 14% in the test on TBK1; 0% with TEC; 0% in the test on TESK1. In addition, the “%Inh” value in the test on TGFBR1 (setting [1]) is listed as 32%; in the test with TGFBR2 it was 0%.
With `C[C@H]1CC[C@@H](C(=O)Nc2ccccc2)CN1c1cc(-c2ccc3c(N)n[nH]c3c2)nc(N)n1` [GSK2283293], the “%Inh” value with SRMS was 19%; in the test with SRPK1, 54%; in the test with SRPK2, 0%; in the test on SRPK3, 16%; with STK16, 0%; in the test with STK33, 0%. Moreover, the “%Inh” value is 0% in the test on STK35; 0% with STK36; 0% in the test with STK39; 4% with SYK; 0% in the test on SgK110; 0% in the test on TAK1. For the same compound, the “%Inh” value in the test on TAOK1 stood at 0%; with TAOK2, 0%; with TAOK3, 0%; in the test with TBK1, 7%; in the test with TEC it was 11%; in the test on TESK1 it was 26%. Moreover, the figures for the “%Inh” value with TGFBR1 (setting [1]) and with TGFBR2 were 14% and 0%, respectively.
With `Nc1nc(-c2cccnc2)c(-c2ccnc3ccccc23)s1` [GW684083], the “%Inh” value is on record as 0% in the test on SRMS; 3% in the test with SRPK1; 4% with SRPK2; 18% in the test with SRPK3; 17% with STK16; 14% in the test on STK33. For the same compound, the “%Inh” value is recorded as 0% with STK35; 0% in the test with STK36; 0% in the test with STK39; 34% in the test with SYK; 48% in the test with SgK110; 1% in the test on TAK1. Further, the “%Inh” value with TAOK1 came to 0%; in the test on TAOK2, 0%; with TAOK3, 0%; in the test on TBK1 it was 2%; in the test on TEC, 0%; with TESK1 it was 0%. Besides, the results for the “%Inh” value in the test with TGFBR1 (setting [1]) and with TGFBR2 were 5% and 14%, respectively.
As for `COc1ccc(-c2nc3n(c2-c2ccncc2)CCC3)cc1` [SKF-104493], the “%Inh” value with SRMS (1 µM) was 12% and 13%; with SRPK1 (1 µM), 0% and 1%; in the test with SRPK2 (1 µM), 16% and 0%; in the test on SRPK3 (1 µM), 35% and 0%; in the test with STK16 (1 µM), 21% and 9%; with STK33 (1 µM), 0% and 8%. For the same compound, the “%Inh” value in the test on STK35 was 0%; in the test on STK36 (1 µM) it was 35% and 43%; in the test with STK39 (1 µM), 0% and 16%; in the test with SYK (1 µM), 1% and 48%; with SgK110 it was 0%; with TAK1 (1 µM), 0% and 31%. For the same compound, the “%Inh” value with TAOK1 was 0%; in the test on TAOK2 (1 µM), 26% and 10%; in the test on TAOK3 (1 µM), 5% and 0%; in the test with TBK1 (1 µM) it was 13% and 17%; with TEC it was 0%; with TESK1 (1 µM) it was 1% and 24%. Also, the “%Inh” value with TGFBR1 (concentration: 1 μM, replicates: in singlicate, 1 µM) is 37% and 31%; in the test on TGFBR2, 0%.
For the compound `Cl.Cl.c1ccc(-c2cc3ccncc3cc2OC2CCNCC2)cc1` [GSK1122999], the “%Inh” value came out at 0% with SRMS; 3% in the test with SRPK1; 0% in the test with SRPK2; 0% in the test on SRPK3; 0% with STK16; 100% in the test with STK33. The “%Inh” value was found to be 0% in the test with STK35; 88% in the test with STK36; 0% in the test with STK39; 19% in the test on SYK; 0% in the test with SgK110; 0% in the test on TAK1. The “%Inh” value in the test on TAOK1 came to 0%; with TAOK2 it was 0%; with TAOK3, 4%; with TBK1 it was 21%; in the test on TEC, 12%; with TESK1 it was 7%. Besides, the “%Inh” value was found to be 2% in the test with TGFBR1 (setting [1]) and 0% in the test with TGFBR2.

Source of the values: publication PMC5540273 (PLoS ONE, 2017).
